# Assay results reported in PubChem BioAssay (NCI).
# Where “and” joins values, the source holds several entries; their conditions need not be identical. Identical values can stand only once. About 83,000 compounds went through this panel and 20% of them were active in at least one assay; those are over-represented in the sample as a whole.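 For each line, cells grew in 96-well plates with the test compound present at a single concentration for 48 hours.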 Unmarked numbers belong to inactive results. Calls of active or inactive are those of the source.
# Tested on: SN12C renal
# Assay: NCI-60 one-dose screen, 48 h (100 = growth as untreated, 0 = no growth, -100 = all killed)
# Conditions: 10 µM
# Experimental: Growth inhibition of the SN12C human tumor cell line is measured as a screen for anti-cancer activity. Cells are grown in 96 well plates and exposed to the test compound for 48 hours. Compounds are tested at a single concentration, which is 10^-5 M for most compounds. The reported endpoint is percent growth (GI% or GIPRCNT), where numbers from 0 - 100% represent growth inhibition, and numbers from -100% - 0 represent cell death. For example, a value of 40 represents 60% growth inhibition. A value of 0 means no net growth occurred over the course of the experiment. A value of -40 indicates 40% of cells at the beginning of the experiment died by the end of the experiment. A value of -100 means all cells are dead at the end of the experiment.
# NCI-60 Human Tumor Cell Lines Screen was performed using the standard one-dose NCI protocol, which is described in more detail at https://dtp.cancer.gov/discovery_development/nci-60/default.htm.
# Compounds with GIPRCNT values below 10 were considered active. Activity score was based on GIPRCNT using the following formula: […]
# Score is 0 for GIPRCNT values of 100 or above, 50 for GIPRCNT values of 0, and 100 for GIPRCNT values of -100.
row,SMILES,growth
1,S=C(SSC(=S)N1CCCCC1)N1CCCCC1,96.1%

# Same assay, conditions: 10 µM unless noted
row,SMILES,growth
1,NCCc1ccc(OCc2ccccc2)c(OCc2ccccc2)c1,86.6%
2,CC[n+]1c(-c2ccccc2)c2cc(N)ccc2c2ccc(N)cc21,-16.5% (active)
3,COC1=C(C)C(=O)C2=C(C1=O)C(CO)N1C(C#N)C3CC4C(C1C2N1CCOC41)N3C (stereo not given),19.8%
4,CCC1(O)CC(OC2CC(N(C)C)C(OC3CC4OC5CC(=O)C(C)OC5OC4C(C)O3)C(C)O2)c2c(cc3c(c2O)C(=O)c2c(O)ccc(O)c2C3=O)C1C(=O)OC (stereo not given),13.4%
5,O=C1c2ccccc2C(=O)C(Cl)C1Cl (stereo not given),71.4%
6,Cc1c(N)nc([C@H](CC(N)=O)NC[C@H](N)C(N)=O)nc1C(=O)N[C@H](C(=O)N[C@H](C)[C@@H](O)[C@H](C)C(=O)N[C@H](C(=O)NCCc1nc(-c2nc(C(=O)NCCC[S+](C)C)cs2)cs1)[C@@H](C)O)C(OC1OC(CO)C(O)C(O)C1OC1OC(CO)C(O)C(OC(N)=O)C1O)c1cnc[nH]1 (stereo not given in full),52.2% [2.5 µM]
7,Cc1cc(N=Nc2ccccc2C)ccc1N,28.9%
8,C[C@H]1CCC/C=C/[C@@H]2C[C@H](O)C[C@H]2[C@H](O)/C=C/C(=O)O1,19.8%
9,CC[C@](O)(C(=O)O)c1cc2n(c(=O)c1CO)Cc1cc3ccccc3nc1-2,17%
10,COc1cccc2c1cc([N+](=O)[O-])c1c(C(=O)O)cc3c(c12)OCO3,65.1% and 113%
11,CCC(=O)OC1CCn2c1nc1c2C(=O)C(C)=C(N2CC2)C1=O (stereo not given),-43.9% (active)
12,CC[C@@]1(O)C[C@H](OC2CC(N(C)C)C(OC3CC(O)C(OC4CCC(=O)C(C)O4)C(C)O3)C(C)O2)c2c(cc3c(c2O)C(=O)c2c(O)ccc(O)c2C3=O)[C@H]1C(=O)OC (stereo not given in full),24.3%
13,CC(=O)O[C@H]1C[C@@H]2OC3C=C(C)CCC3(C)[C@@]1(C)[C@@]21CO1 (stereo not given in full),-9.69% (active) and 0.846% (active)
14,CC[C@@]1(O)C[C@H](OC2CC(N(C)C)C(O)C(C)O2)c2c(O)c3c(c(O)c2[C@H]1OC1CC(N(C)C)C(O)C(C)O1)C(=O)c1cccc(O)c1C3=O (stereo not given in full),11.4%
15,CN1CCN(c2ccc([N+](=O)[O-])c3no[n+]([O-])c23)CC1,-63.9% (active)
16,C[C@]12CC[C@H](O)CC1=CC[C@@H]1[C@@H]2CC[C@]2(C)C(=O)CC[C@@H]12,106%
17,COc1ccccc1/C=C(/C)[N+](=O)[O-],32.9% and 99.3%
18,CCCCCCCCCCCC1CCCC(C)N1 (stereo not given),75.3%
19,CO[C@H](/C(C)=C/C=C/C(C)=C/c1coc(C)n1)[C@H](C)[C@H]1C[C@@H](O)[C@@]2(C)O[C@H]2/C=C/[C@@H](C)[C@@H]2C[C@@H](CC(=O)O2)C[C@H]2O[C@@H]2C(=O)O1,48.7%
20,COc1ccc(OC)c(/C=C/[N+](=O)[O-])c1,15.9%
21,CC1=C2C(=O)[C@H]3[C@@H](CC=C4C[C@@H](O)CC[C@@]43C)[C@@H]2CC[C@]12O[C@@H]1C[C@H](C)CN[C@H]1[C@H]2C,102%
22,CC1=C(CO)C2=C(C)C3(CC3)[C@@](C)(O)C(=O)C2=C1,20.5%
23,COC1CC(CC2CCC(C)C(C(C)C(=O)O)O2)OC2(OC(C)(C3CCC(C)(C4OC(C5OC(O)(CO)C(C)CC5C)CC4C)O3)CC2C)C1C (stereo not given),17.1%
24,CCOC(=O)C(NC(=O)C(Cc1ccc(N(CCCl)CCCl)cc1)NC(C)=O)C(C)C (stereo not given),76.2%
25,Oc1cccc2cccnc12,89.6% and 103% and 99.6%
26,Cc1ccc(C(=O)OC(C(=O)O)C(OC(=O)c2ccc(C)cc2)C(=O)O)cc1 (stereo not given) (tested in a mixture with another compound),38.5%
27,CC[C@@]1(O)C(=O)OCc2c1cc1n(c2=O)Cc2cc3ccccc3nc2-1,13.5%
28,Oc1cc[c]([Hg][Cl])cc1,98.9%

# Same assay, conditions: 100 µM
row,SMILES,growth
1,S=C(SSC(=S)N1CCCCC1)N1CCCCC1,-42.3% (active)
